Screening data from PubChem.
HCMV antiviral – human cytomegalovirus inhibition; HFF cells, HCMV-luciferase reporter, 72 h; stronger effect = lower value; activity change, negative = inhibition, % at 57.5 µM; 410,000 compounds, 4.5% hits; AID 1259415; in the data active = activity change below about -60%; inconclusive = no clear call, values can overlap the other calls; inactive = above about -39%
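After 16 h attachment at 37C, HFF cells received test compound and HCMV-luciferase (1 PFU/cell); reporter luminescence read 72 h later, data normalized against buffer-only and known inhibitor Salinomycin.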
Marburg entry inh – blocks Marburg virus binding to or entry into cells | Marburg virus pseudotyped entry inhibition, cell reporter | Potency, µM (doses to about 37.8 µM), inactives show at the top dose activity change, negative = inhibition, most hits filed as inhibitors | 300,000 compounds, 1.8% hits | AID 540276; calls by dose curve; tested in HEK293 cells; also: potency is read from the fitted curve at half-maximal effect
FMDV antiviral – antivirals against foot and mouth disease virus. AID 1159524. FMDV antiviral cell-based qHTS. Potency, µM (doses to about 57.9 µM), without a hit: top-dose activity change, negative = inhibition, usual class: inhibitors. 410,000 compounds, 1.2% hits; calls by dose curve; tested in HEK293T cells; also: read-out not given here; potency is read from the fitted curve at half-maximal effect; nearly all actives have a fitted effect of over 45% in size
VACV mCherry inh – vaccinia inhibition (mCherry reporter); Vaccinia virus mCherry reporter infection, fluorescence; Potency, µM (titrated, usually from 36.5 µM), for inactives: at the top dose activity change, negative = inhibition, most hits filed as inhibitors; 310,000 compounds, 0.63% hits; AID 720579; calls by dose curve; tested in A549 cells; also: potency is read from the fitted curve at half-maximal effect; nearly all actives have a fitted effect of over 35% in size
Vaccinia Venus – inhibitors of vaccinia virus (Venus reporter); Vaccinia virus Venus reporter expression, fluorescence; Potency, µM (doses to about 36.5 µM), inactives show at the highest dose activity change, negative = inhibition, usual class: inhibitors; 330,000 compounds, 0.46% hits; AID 720580; calls by dose curve; tested in A549 cells; also: potency is read from the fitted curve at half-maximal effect; nearly all actives have a fitted effect of over 30% in size
LASV entry inh – inhibitors of Lassa virus binding or cell entry; Lassa virus pseudotype entry inhibition, cell reporter; Potency, µM (top dose mostly 37.9 µM), for inactives: top-dose activity change, negative = inhibition, usual class: inhibitors; 300,000 compounds, 1.2% hits; AID 540256; calls by dose curve; tested in HEK293 cells; also: potency is read from the fitted curve at half-maximal effect; nearly all actives have a fitted effect of over 50% in size
* = called active by the depositor; ! = not confirmed by another sample; [ ] = dose if it differs, or a comment. An excerpt weighted towards active compounds, which were near 6.5% of everything screened. % is scaled to controls: 0 for no effect and ±100 for the full control effect.

For COc1ccc(-c2noc(-c3ccc(NCC4CCCO4)c([N+](=O)[O-])c3)n2)cc1OC (centres undefined) the results were HCMV antiviral 7, Marburg entry inh -22%[46.1 µM], FMDV antiviral -14%, VACV mCherry inh -5%, Vaccinia Venus -4% and LASV entry inh 5%[46.1 µM].
Screening O=C(c1cc(-c2ccc(Br)cc2)n[nH]1)N1CCN(S(=O)(=O)c2ccc(Cl)s2)CC1 returned HCMV antiviral inconclusive, FMDV antiviral -19%, VACV mCherry inh inconclusive, Vaccinia Venus -29% and LASV entry inh 21%[46.1 µM].
For O=C(Nc1ccc(Br)cc1)c1ccccc1Br the results were HCMV antiviral 36 and FMDV antiviral 40%.
Cc1ccc(S(=O)(=O)N(C)c2c(C)ccc(S(=O)(=O)N3CCN(C)CC3)c2C)cc1 was read as HCMV antiviral -3, Marburg entry inh 12%, FMDV antiviral 1%, VACV mCherry inh -13%, Vaccinia Venus -26% and LASV entry inh -1%.
Screening O=C(C1CCCN(S(=O)(=O)c2cccc3nonc23)C1)N1CCN(c2cccc(Cl)c2)CC1 (centres undefined) returned HCMV antiviral -65*!, Marburg entry inh 23µM*!, FMDV antiviral -8%, VACV mCherry inh -8%, Vaccinia Venus -12% and LASV entry inh 5%[46.1 µM].
Cc1ccc(C(=O)Nc2ccc3ccccc3n2)cc1 was read as HCMV antiviral -102*, Marburg entry inh inconclusive, FMDV antiviral -2%, VACV mCherry inh -7%, Vaccinia Venus -10% and LASV entry inh inconclusive.
Screening COCC(=O)O[C@]1(CCN(C)CCCc2nc3ccccc3[nH]2)CCc2cc(F)ccc2[C@@H]1C(C)C returned HCMV antiviral -98*, Marburg entry inh 7.3µM*, FMDV antiviral inconclusive, VACV mCherry inh -17%, Vaccinia Venus inconclusive and LASV entry inh 5.2µM*.
Screening CCn1c(SCC(=O)Nc2ccccc2OC)nc2ccccc2c1=O returned HCMV antiviral inconclusive, Marburg entry inh inconclusive, VACV mCherry inh -19%, Vaccinia Venus -17% and LASV entry inh 4%.
`COc1ccc(CNC(=O)c2c(F)c(F)c(F)c(F)c2F)cc1` gave HCMV antiviral -102*, Marburg entry inh -28%, FMDV antiviral -3%, VACV mCherry inh 11µM*, Vaccinia Venus inconclusive and LASV entry inh 1%.
Cc1ccc(CNC(=O)CSc2c3c(nc4ccc(Cl)cc24)CCCC3)o1 was read as HCMV antiviral 26, Marburg entry inh inconclusive, FMDV antiviral inconclusive, VACV mCherry inh -26%, Vaccinia Venus -14% and LASV entry inh 7.3µM*.
For CCc1noc(C)c1C(=O)N1CCOc2ccc(CN3CCCC(C(=O)c4cccnc4)C3)cc2C1 (centres undefined) the results were FMDV antiviral -6%, VACV mCherry inh -4% and Vaccinia Venus -17%.
For COc1ccc(-c2csc(C)n2)cc1 the results were HCMV antiviral 34, Marburg entry inh 6%, FMDV antiviral 53%, VACV mCherry inh inactive, Vaccinia Venus -14% and LASV entry inh 6%.
For NC(=O)c1c(NC(=O)CS(=O)(=O)c2ccc(Cl)cc2)sc2c1CCCC2 the results were HCMV antiviral 0, FMDV antiviral 0%, VACV mCherry inh -21%, Vaccinia Venus -10% and LASV entry inh 13%[46.1 µM].
`CCOC(=O)C1CCN(C2CCN(C(=O)c3oc4c(C)c(C)ccc4c3C)CC2)CC1` gave HCMV antiviral 78 and FMDV antiviral 52%.
Screening COc1cc(OC)c2c(-c3cccc(-c4sccc4C(C)=O)c3)cc(=O)oc2c1 returned HCMV antiviral -79*, FMDV antiviral 0%, VACV mCherry inh inconclusive and Vaccinia Venus inconclusive.
For COc1cccc(CNS(=O)(=O)c2c(C(=O)N3CCC(C)CC3)c(C)n(C)c2C)c1 the results were HCMV antiviral -3, FMDV antiviral 31%, VACV mCherry inh -8%, Vaccinia Venus -6% and LASV entry inh 15%[46.1 µM].
O=S(=O)(NCc1cccnc1)c1ccc2ccccc2c1 was read as HCMV antiviral -63*, Marburg entry inh -19%[46.1 µM], FMDV antiviral 22%, VACV mCherry inh -5%, Vaccinia Venus 7% and LASV entry inh -6%[46.1 µM].
CCOc1cccc(/C=N/NC(=S)Nc2ccccc2[N+](=O)[O-])c1O was read as HCMV antiviral -70* and FMDV antiviral 1.8µM*.
For O=Cc1cn(Cc2ccc(F)cc2)c2ccccc12 the results were HCMV antiviral -1, Marburg entry inh inconclusive, FMDV antiviral -23%, VACV mCherry inh -9%, Vaccinia Venus -22% and LASV entry inh inconclusive.
Screening O=[N+]([O-])c1ccc(Sc2cccc3cccnc23)c2cccnc12 returned HCMV antiviral -101*, Marburg entry inh inconclusive, FMDV antiviral inconclusive and LASV entry inh inconclusive.
`CN(C)c1ccc(-c2csc(C(C)(O)c3ccc(F)c(F)c3)n2)cc1` (centres undefined) gave HCMV antiviral -64*, FMDV antiviral -19%, VACV mCherry inh inactive and Vaccinia Venus -2%.
Screening Cc1ccc(Cl)cc1N1CCN(c2ncnc3c2nc2n3CCCCC2)CC1 returned HCMV antiviral -28, FMDV antiviral inconclusive, VACV mCherry inh -2%, Vaccinia Venus -2% and LASV entry inh 3%[46.1 µM].
For CCN(CC)c1ccc(C2NC(=O)c3ccccc3N2)cc1 (centres undefined) the results were HCMV antiviral -25, Marburg entry inh inconclusive, FMDV antiviral 11µM*, VACV mCherry inh -19%, Vaccinia Venus inconclusive and LASV entry inh 6.3µM*.
Screening CC(C)CON=C1C[C@@H](O)[C@@H](O)[C@@H]2[C@H]3C(=O)N(Cc4ccc5c(c4)OCO5)C(=O)[C@@H]3CC[C@@H]12 returned Marburg entry inh -30%[14.2 µM].
Cc1nnc(N/N=C\c2ccc(-c3ccccc3[N+](=O)[O-])o2)n1N was read as HCMV antiviral 127, Marburg entry inh inconclusive, FMDV antiviral 19%, VACV mCherry inh inconclusive, Vaccinia Venus 22µM* and LASV entry inh 12%.
For C(=N\Nc1nc2ccccc2[nH]1)/c1cccc2cccnc12 the results were HCMV antiviral -101* and FMDV antiviral 41%.
`COc1ccc(CC(N)c2csc(NC(=O)Nc3ccc(OC)cc3)n2)cc1` (centres undefined) gave HCMV antiviral 36, FMDV antiviral -23%, VACV mCherry inh 6% and Vaccinia Venus 0%.
`COc1cccc(C(=O)C(C#N)=C(SC)SC)c1` gave HCMV antiviral 116 and FMDV antiviral 28µM*.
